# In the library only some 2.1% were active in any assay of this set; here they are far more common.
# Shn3 3UTR inh – Schnurri-3 reporter inhibition in Clone20 osteoblasts | Clone20 osteoblast Shn3 3'UTR firefly luciferase, 24 h | inhibition, % at 12.5 µM | 360,000 compounds, 0.52% hits;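 active = mean inhibition of at least 75% with every replicate also reaching 75%; inconclusive = mean inhibition at least 75% but some replicate below; inactive = mean inhibition below 75%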;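 note: 0% = median of neutral control wells and 100% = pilot-screen positive control compound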
# aSyn 5UTR inh – 5' untranslated region of α-synuclein, MLPCN primary screen; alpha-synuclein 5'UTR reporter, inhibitor activity; inhibition, % (tested at 7.5 µM); 300,000 compounds, 0.82% hits; AID 1813; in the data active = inhibition above about 60%; inconclusive = no clear call, values can overlap the other calls;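 note: H4 neuroglioblastoma cells stably carrying SNCA 5'UTR luciferase fusion; 0% = DMSO wells and 100% = positive control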
# EBV LMP1 NFkB – inhibitors of Epstein-Barr LMP1-induced NF-kappaB reporter. 350,000 compounds, 0.69% hits. inhibition, % at 12.5 µM. AID 504558. LMP1-induced NF-kappaB luciferase reporter cells, luminescence; in the data active = inhibition above about 41%; inconclusive = no clear call, values can overlap the other calls;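 note: 0% = neutral control wells and 100% = reference inhibitor control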
# PAX8 reporter – PAX8 transcriptional activity inhibition; RMG-I TPO-luciferase reporter, SteadyGlo, 24 h; inhibition, % at 12.6 µM; 360,000 compounds, 1.2% hits;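 active = mean replicate inhibition at least 60% with every replicate also reaching 60%; inconclusive = only one of the two criteria is met; inactive = mean below 60% and not all replicates reaching 60%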;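 note: luciferase light reporting Pax8 driven TPO promoter activity; plate controls were median of neutral control wells for no effect and mitoxantrone controls for full effect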
# MITF TRPM1 inh – inhibitors of MITF-driven TRPM1 promoter in melanoma cells; SK-MEL-5 TRPM1 promoter luciferase, 24 h; inhibition, % at 12.5 µM; 330,000 compounds, 0.83% hits;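 active = mean inhibition across replicates of 60% or more, whatever share of single replicates reaches that level; inconclusive = some that reach 60%, reason not given; inactive = mean inhibition across replicates below 60%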
# The depositor's hits bear a star; ? = inconclusive; . = no result given; ! = repeats disagree.
SMILES,Shn3 3UTR inh,aSyn 5UTR inh,EBV LMP1 NFkB,PAX8 reporter,MITF TRPM1 inh
C=C1C(=O)O[C@@H]2C[C@@H](C)[C@@H]3C=CC(=O)[C@@]3(C)[C@@H](OC(C)=O)[C@H]12,.,95.4*,.,102.3*,.
COc1cccc(N2CCN(C(=O)c3ccc(CS(=O)c4ccccc4Cl)o3)CC2)c1 (configuration not stated),15.0,110.4*,2.4,93.4*,59.3
CCN1c2ccccc2NC2C1C(C(C)=O)C(=O)N2c1ccc(Cl)cc1 (configuration not stated),13.3,-40.7,-20.1,.,64.5*
CCOC(=O)CSc1nnc(-c2cccnc2)n1C,-2.0,9.1,-0.2,-19.5,6.6
COc1ccc(O[C@H]2C=C[C@@H](c3ccccc3)O[C@@H]2COC(=O)CC/C(C)=N/O[C@H](C)c2cn([C@@H]3COC[C@H]3O)nn2)cc1,.,1.9,.,.,.
COc1ccc2oc(C(=O)OCC(=O)NCCc3ccccc3)c(C)c2c1,-4.6,-1.9,-5.4,3.4,-4.9
C[C@@H]1CN([C@@H](C)CO)S(=O)(=O)c2ccc(C#Cc3ccccc3F)cc2O[C@@H]1CN(C)C(=O)Cc1ccccc1,.,.,.,9.2,.
COC(=O)c1sc(NC(=O)c2cc3c(s2)CCCC3)nc1C,-34.8,-204.4,-40.4,.,-72.7
CCOC(=O)CSC1=NC(=O)/C(=C\c2ccc(Cl)cc2)S1,20.4,-44.2,-11.2,-53.8,66.0*
CCC(=O)NC(c1ccc(Cl)cc1Cl)c1ccc2cccnc2c1O (configuration not stated),?,75.3*,49.3*,66.1*,56.8
O=C(CN(C(=O)CNC(=O)c1ccco1)c1ccc(F)c(Cl)c1)NC1CCCCC1,-8.5,-9.0,-5.7,6.8,5.8
C[C@@H]1CN([C@H](C)CO)C(=O)c2cc(NC(=O)Nc3ccc(C(F)(F)F)cc3)ccc2O[C@@H](C)CCCCO[C@@H]1CN(C)C(=O)Cc1ccccc1,.,.,.,71.9*,.
C[C@H](O)C#Cc1ccc2c(c1)O[C@H](CN(C)Cc1ccc(-c3ccccc3)cc1)[C@H](C)CN([C@@H](C)CO)S2(=O)=O,.,.,.,81.1*,.
O=C(C#Cc1ccccc1)c1ccco1,95.2*,-140.8,23.8,123.7*,98.9*
COC(=O)c1cccc(NC(=O)NC(=O)c2ccccc2Cl)c1,22.9,94.8*,37.5,29.6,58.8
CCOC(=O)C1=C(C)Nc2ccccc2N=C1NC(=O)c1oc2ccccc2c1COC,4.4,.,8.4,64.6*,20.9
CCC(C)Nc1nc(N)c([N+](=O)[O-])c(NCc2ccccc2)n1 (configuration not stated),0.6,64.7*,-11.0,11.7,-1.7
CN1C=CC2=C(C#N)C(N)C(C#N)(C#N)C(c3ccccc3)C2C1 (configuration not stated),-3.8,27.9,-3.2,36.1,8.8
COc1ccc(/C=C\C(=O)O[C@@H]2C(O)C(O[C@@H]3OC(C)[C@H](O[C@@H]4OCC(O[C@H]5O[C@H](CO)[C@@H](O)C(O)C5O)C(O)C4O)C(O)C3O)[C@H](OC(=O)[C@]34CCC(C)(C)C[C@@H]3C3=CCC5[C@@]6(C)CC(O)C(O[C@@H]7OC(CO)C(O)[C@H](O)[C@H]7O)[C@@](C)(C(=O)O)C6CC[C@@]5(C)[C@]3(CO)CC4)O[C@H]2C)cc1 (some centres not stated),-1.1,.,-79.1,.,68.1*
C[C@@H]1CN([C@H](C)CO)C(=O)c2cc(NC(=O)Nc3ccc(F)cc3)ccc2O[C@@H](C)CCCCO[C@H]1CN(C)S(=O)(=O)c1ccccc1,.,.,.,87.8*,.
O=C(COC(=O)Cc1ccccc1)NCc1ccc2c(c1)OCO2,-16.9,.,3.2,.,11.1
O=C(CCC(=O)NNC(=O)Nc1cccc(Cl)c1)NCc1ccccc1,0.9,15.8,42.3*,7.3,-17.2
COc1ccc(CC(N)c2csc(NC(=O)c3cc(C(C)(C)C)nn3Cc3ccccc3)n2)cc1 (configuration not stated),93.9*,.,.,3.8,.
COC(=O)c1ccc2c(c1)C(C)(C)C(/C=C/c1ccc(O)cc1)=[N+]2C,98.7*,119.3*,88.8*,.,106.1*
CN(Cc1nccs1)C(=O)c1cc(COc2cccc3cnccc23)on1,?,24.8,16.7,4.6,9.4
SMILES,Shn3 3UTR inh,aSyn 5UTR inh,EBV LMP1 NFkB,PAX8 reporter,MITF TRPM1 inh
COc1ccccc1NC(=O)COC(=O)[C@@H]1CCCN1C(=O)c1cccs1,12.6,10.7,4.9,.,2.8
O=C1NC(N2CCOCC2)=N/C1=C/c1ccc2c(c1)OCO2,-15.7,-8.0,-4.0,17.1,1.9
Cc1cc(NC(=O)c2ccc([N+](=O)[O-])o2)ccc1NC(=O)c1ccco1,-5.6,-110.4,-26.6,98.9*,76.6*
CCN(CC)S(=O)(=O)c1cccc(NC(=O)CC2CCCC2)c1,15.1,4.6,4.0,24.5,7.5
O=C1/C(=C\c2ccc(Cl)c(Cl)c2)CN(C(=O)CCN2CCOCC2)C/C1=C/c1ccc(Cl)c(Cl)c1,98.7*,.,2.5,89.2*,117.5*
O=C1C=CC(=O)N1c1ccc(OC(F)F)cc1,91.3*,.,10.0,14.8,34.9
CCOc1ccc(CCNC(=O)C2CCN(S(=O)(=O)N3CC(C)CC(C)C3)CC2)cc1OCC (configuration not stated),22.0,18.6,6.5,1.4,4.7
COC(=O)c1sc2ccccc2c1NC(=O)c1ccc(S(=O)(=O)N2CC(C)CC(C)C2)cc1 (configuration not stated),5.5,18.4,10.2,25.6,-2.1
CC(=O)Nc1ccc(C(=O)N2CCCCC2c2cc(C(=O)Nc3cccc4c3CCCC4)no2)cc1 (configuration not stated),2.4,.,.,28.6,.
Cn1cc(S(=O)(=O)Nc2ccc(OC(F)(F)F)cc2)c(=O)n(C)c1=O,-6.5,3.9,0.3,2.3,8.8
C[C@@H]1CN([C@@H](C)CO)C(=O)Cc2cc(NC(=O)CCC(F)(F)F)ccc2O[C@H]1CN(C)C(=O)Nc1ccc(C(F)(F)F)cc1,.,.,.,15.6,.
O=c1[nH]cnc2c1ncn2C1OC(CO)C(O)C1O (configuration not stated),1.8,.,3.9,-10.0,-0.3
C[C@@H]1CCCCO[C@H](CN(C)Cc2ccc(Cl)c(Cl)c2)[C@H](C)CN([C@@H](C)CO)C(=O)c2cc(NC(=O)Nc3ccccc3)ccc2O1,.,.,.,81.7*,.
C[C@@H]1CN([C@H](C)CO)C(=O)c2cc(NC(=O)Nc3ccc(F)cc3)ccc2O[C@@H]1CN(C)C(=O)Nc1cccc2ccccc12,.,.,.,70.3*,.
O=C(N[C@@H]1CC[C@@H](CCn2cc(Cc3ccccc3)nn2)O[C@H]1CO)c1ccccn1,.,.,.,-4.5,.
CCOc1ccccc1NC(=O)NCCN1CCCCC1,10.2,7.3,-2.8,-4.7,-2.6
COc1ccc(CCNC(=O)CC(=O)N/N=C/c2ccc(Br)cc2)cc1OC,-98.9,10.0,-5.7,-10.1,4.6
Cc1ccccc1COC(=O)c1cc([N+](=O)[O-])ccc1N1CCOCC1,6.8,9.7,-14.4,24.0,5.0
O=C(NCc1ccccc1)C1=C[C@@H](c2csc3ccccc23)C[C@@H](OCCCCO)O1,.,94.9*,.,77.3*,.
COc1ccc2c(c1)C(c1ccc(C)o1)=NNC(c1ccccc1)=N2,1.1,6.6,42.7*,16.0,2.2
Cc1ccc(S(=O)(=O)N(C)C[C@H]2Oc3ccc(NC(=O)Nc4ccc(F)cc4)cc3CC(=O)N([C@H](C)CO)C[C@H]2C)cc1,.,.,.,10.2,.
C[C@@H]1CCCCO[C@H](CN(C)C(=O)Cc2ccccc2)[C@H](C)CN([C@H](C)CO)C(=O)c2cc(NC(=O)Nc3ccccc3)ccc2O1,.,.,.,1.3,.

# Compound activity: PubChem BioAssay, Broad Institute
